Compound activity as filed in PubChem.
BAZ2B block: BAZ2B (human) inhibition. Potency, µM (top dose mostly 114 µM), without a hit: at the highest dose activity change, negative = inhibition, actives largely listed as inhibitors. AID 504333. AlphaScreen BAZ2B-H3K14Ac peptide displacement. actives 4.4% (n = 360,000). Q9UIF8; also: % is scaled to controls: 0 for no effect and ±100 for the full control effect; nearly all actives have a fitted effect of over 60% in size
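Complex of BAZ2B and biotin-H3K14Ac (50 nM apiece) forms over 30 min at RT, then faces library compounds up to 110 uM for another 30 min; AlphaScreen beads added, 20 min dark incubation, luminescence read.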
HP1b binding inh: blocks HP1-beta chromodomain binding to methylated histone tails. actives 0.56% (n = 390,000). AID 540317. AlphaScreen HP1-beta / biotin-H3K9me3 peptide binding. Potency, µM (titrated, usually from 114 µM), without a hit: at the highest dose activity change, negative = inhibition, usual class: inhibitors; also: nearly all actives have a fitted effect of over 70% in size
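AlphaScreen: HP1-beta (50 nM) preformed 30 min with biotin-H3(1-18)K9me3 peptide (50 nM) in PBS pH 7.4, 0.01% Tween-20. Compound added for 30 min at RT, then streptavidin donor/nickel chelate acceptor beads (10 ug/mL) for 30 min.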
G9a inh: inhibitors of human histone lysine methyltransferase G9a; Q96KQ7; G9a H3K9 monomethylation, AlphaScreen, 2 h; Potency, µM (highest dose often 102 µM), inactives show at the highest dose activity, negative = inhibition, most hits filed as inhibitors; actives 8.8% (n = 350,000); AID 504332; also: % is scaled to controls: 0 for no effect and ±100 for the full control effect; nearly all actives have a fitted effect of over 75% in size
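AlphaScreen read-out: biotin-H3K9 peptide (500 nM) methylation by 20 nM enzyme with 20 uM SAM, 2 h at room temperature after 15 min compound preincubation; anti-monomethyl H3K9 antibody plus donor/acceptor beads, 10 min dark.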
L3MBTL1 block: inhibitors of human L3MBTL1 | Q9Y468 | AlphaScreen L3MBTL1–H3K9me1 peptide binding | Potency, µM (top dose mostly 57.1 µM), for the others: at the highest dose activity, negative = inhibition, most hits filed as inhibitors | actives 0.66% (n = 230,000) | AID 485360; also: % is scaled to controls: 0 for no effect and ±100 for the full control effect; nearly all actives have a fitted effect of over 60% in size
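Read-out is AlphaScreen signal from streptavidin donor and nickel chelate acceptor beads (10 ug/mL final each) bridging L3MBTL1 (50 nM) and biotinylated K9-monomethylated H3(1-15) peptide (75 nM), after 30 min compound exposure at room temperature.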
GLS inh: inhibitors of human glutaminase (GLS). GLS enzymatic activity, qHTS titration. Potency, µM (titrated, usually from 45.5 µM), for the others: at the top dose activity change, negative = inhibition, actives largely listed as inhibitors. actives 0.21% (n = 410,000); also: % is scaled to controls: 0 for no effect and ±100 for the full control effect
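Read-out is an Amplex red fluorescence increase coupled through glutamate oxidase and HRP, measured before and after 30 min room-temperature incubation. hKGA is in 45 mM KH2PO4 (pH 8.2) with 0.02% Tween-20; glutamine added as 1mM solution.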
JMJD2A Tudor: inhibitors of human JMJD2A Tudor domain. actives 4.4% (n = 390,000). AlphaScreen JMJD2A-Tudor / H3K4me3 peptide binding. O75164. Potency, µM (series often up to 114 µM), for the others: at the highest dose activity change, negative = inhibition, most hits filed as inhibitors. AID 504339; also: % is scaled to controls: 0 for no effect and ±100 for the full control effect; nearly all actives have a fitted effect of over 50% in size
An asterisk follows results filed as active; u = inconclusive; x = not tested or not shown; [ ] = remark or other dose. Most compounds without a hit are left out; they make up all but 10% or so of the library. Calls follow the shape of the dose curve; as a rule, active = well fitted curve in the direction sought with a large enough effect; inconclusive = small, poorly fitted or top-dose-only effect, or another doubt; inactive = no such curve, though single readings can be large; an effect the other way counts as inactive or inconclusive. Potency is read from the fitted curve at half-maximal effect.

SMILES | BAZ2B block | HP1b binding inh | G9a inh | L3MBTL1 block | GLS inh | JMJD2A Tudor
Fc1ccc(NC(=S)NN=C2CCCCCC2)cc1 | u | -24% | 35µM* | -11% | 2% | 56µM*
N#C/C(=N\Nc1ccccc1Cl)C(=O)c1ccccc1 | u | -21% | u | -22% | 31% | -29%[57.1 µM]
O=C1N(C2CCCC2)C[C@@H]2C[C@@H](c3cccn3-c3ccccn3)N3CCC[C@@]123 | -1% | 27% | -34% | -7% | 13% | -11%
CCN(CC)c1ccc(CNCc2cccs2)cc1 | 50µM* | -1% | u | -8% | -17% | u
CCc1nn2cc(C(=O)c3cc(Cl)ccc3O)cnc2c1-c1ccc(F)cc1 | u | u | 45µM* | -17% | -10% | 50µM*
CC(=O)c1cccc(OCC(O)CNCC2COc3ccccc3O2)c1 (stereo not given) | 32µM* | 50µM* | 26%[0.501 µM] | x | 0% | 0.79µM*
Cc1cc(S(=O)(=O)N(Cc2ccccc2)Cc2ccc(N(C)C)cc2)ccc1-n1cnnn1 | -33% | -23% | 8.9µM* | 10%[11.4 µM] | 15% | 40µM*
O=C(Nc1ccccc1C(F)(F)F)C1CCN(c2nnc(-n3cccc3)s2)CC1 | 33%[57.1 µM] | 56% | -3%[59 µM] | x | 1% | -7%
O=C(N/N=C/c1ccccn1)c1cc(-c2ccncc2)nc2ccccc12 | 79µM* | 40% | -4%[59 µM] | -8% | -9% | -1%
COc1cccc(-n2c(SCC(=O)O)nnc2-c2cccnc2)c1 | 1% | 31% | 56µM* | -4% | 8% | -18%
C#CCOCCOCCOCCNc1nc(N2CCN(C(=O)Cn3cc(CC(C)O)nn3)CC2)nc(N2CCN(C(=O)[C@H](C)n3cc(CCCN=C(N)N)nn3)CC2)n1 (stereo not given in full) | 79µM* | -10% | 7.1µM* | 7% | -10% | 45µM*
N#Cc1nc(NCCO)nc(Nc2ccccc2)n1 | x | x | x | x | x | -28%
O=C(NCCc1c[nH]c2ccccc12)c1ccc2nc[nH]c2c1 | 50µM* | 13% | -12%[59 µM] | u | 11% | -31%
COc1cccc(NC(=O)Cn2c(=O)n(Cc3ccco3)c(=O)c3cc(OC)c(OC)cc32)c1 | -5% | 40% | 6%[59 µM] | x | 6% | -9%
CCc1ccccc1NC(=O)CSC1=C(C#N)C(c2ccc(O)c(OC)c2)C2=C(CCCC2=O)N1 (stereo not given) | -34% | -27% | 8.9µM* | 23%[11.4 µM] | u | -18%[11.4 µM]
Cc1cc(NS(=O)(=O)c2ccc(NC(=O)c3ccco3)cc2)nc(C)n1 | 6% | 41% | u | x | -4% | -22%
COc1ccc(C(=O)NCCc2c[nH]c3ccccc23)cc1S(=O)(=O)N1CCCCC1C (stereo not given) | -39% | -11% | 2.8µM* | -1% | 19% | u
Cc1ccccc1C(=O)NN1C(=O)CSC1=S | -2% | 25% | -22%[59 µM] | -10% | -22% | -14%
CC(NCC(=O)NC(=O)NCCC1=CCCCC1)c1ccc(S(N)(=O)=O)cc1 (stereo not given) | x | u | x | x | 1% | 22µM*
CC1(C)CC(=O)C/C(=N/Nc2nc3ccccc3s2)C1 | u | 14% | 50µM* | -20% | 17% | u
CC(C)c1ccc(NC(=O)CN2C=NS(=O)(=O)c3ccccc32)cc1 | 3% | 25% | 1%[59 µM] | x | 0% | -19%
c1ccc(SCCN2CCc3ccccc3C2)cc1 | 5% | -32% | 40µM* | 14% | 5% | 25µM*
COc1cccc(C2c3c(ncn(-c4ccccc4Br)c3=N)Oc3ccc4ccccc4c32)c1 (stereo not given) | x | x | x | x | x | 50µM*
O=[N+]([O-])c1nn(-c2ccc3c(c2)OCCO3)n(O)c1=Nc1ccccc1 | 40µM* | -34% | u | -28% | 2% | 45µM*
COc1cccc(CN2CCN(Cc3ccon3)CC2CCO)c1 (stereo not given) | 3% | 64% | 4% | 3% | -6% | -3%
SMILES | BAZ2B block | HP1b binding inh | G9a inh | L3MBTL1 block | GLS inh | JMJD2A Tudor
COCCn1nnnc1C(c1cc2cc(OC)c(OC)cc2[nH]c1=O)N1CCN(c2ccc(O)cc2)CC1 (stereo not given) | 28µM* | u | x | 32% | -19% | 56µM*
CCN(CC)c1ccc(/C=N/N2CC(=O)NC2=S)cc1 | -1% | 39% | 7.9µM* | -12% | 16% | -17%
O=C(CN1CCCN(Cc2ccccc2Cl)S1(=O)=O)NCc1ccccc1 | -31% | 35% | u | x | 4% | 4%
Cc1ccc(NC(=O)CN2C(=O)S/C(=C\c3cccn3C)C2=O)cc1 | -4% | 22% | 18% | -8% | 0% | -3%
Cc1cc(C)c(NC(=O)Cn2c(=O)n(CCCCC(=O)NCc3ccccc3Cl)c(=O)c3ccccc32)c(C)c1 | 3% | 9% | -7%[59 µM] | x | 4% | -13%
N#Cc1nc(Nc2cccc(F)c2)nc(NC2CCCC2)n1 | x | x | x | x | x | 1%
CC(=O)Nc1ccc(OCc2cccc(C3Nc4ccccc4C(=O)N3Cc3ccco3)c2)cc1 (stereo not given) | x | x | x | x | x | 89µM*
O=c1c2c(-c3ccccc3)csc2ncn1/N=C/c1ccc(O)c([N+](=O)[O-])c1 | -33% | 15% | u | x | 0% | -30%
CC(=O)Nc1ccc(S(=O)(=O)Nc2cc(C)cn(Cc3ccccc3)c2=O)cc1 | -3% | 27% | 14%[59 µM] | x | -5% | 25µM*
N#Cc1ccc(CSc2nc3c(c(=O)[nH]2)CCCC3)cc1 | 3% | 33% | u | x | 2% | 4%
CCCCn1c(N)c(N(CC)C(=O)c2ccc(N3CCCC3=O)cc2)c(=O)[nH]c1=O | 0% | 30% | 50µM* | 11% | -3% | -3%
CCCCCCC(=O)N=Nc1c(O)[nH]c2ccc([N+](=O)[O-])cc12 | -4% | -11% | -2%[59 µM] | -2% | 8% | u
Cc1cc(C)c(Nc2nn3c(=O)c4cc5c(cc4nc3s2)OCO5)c(C)c1 | -2% | u | 2.2µM* | x | -17% | -32%
O=C(NCCCn1ccnc1)c1ccco1 | u | 9% | -25%[12.7 µM] | 4% | 1% | u
CCc1ccc(OC(C)C(=O)N2CCC(c3nc4ccccc4s3)CC2)cc1 (stereo not given) | 15% | 54% | u | x | 0% | 7%
COc1ccc(NCc2cc3ccccc3[nH]c2=O)cc1 | u | -9% | 50µM* | -6% | 15% | u
COc1ccccc1/C=C1\SC(=S)N(CCC(=O)NNC(=O)c2ccccc2OC)C1=O | 3% | -9% | 2% | x | 1% | -17%[57.1 µM]
C=CCSC1=N/C(=C\c2ccc(C(=O)O)cc2)C(=O)S1 | -29% | -5% | 45µM* | -23% | -4% | 6%
O=c1cc(COc2ccccc2Cl)nc2scc(-c3ccccc3)n12 | u | 33% | 1%[59 µM] | x | 1% | -11%
O=C(O)C1=C(C(=O)O)C2C=CC1C2 | x | -11%[57 µM] | x | x | -18% | 89µM*
